Several values for one entry are separate records, joined by “and”; a condition that tells them apart may be missing. Equal entries are not always repeated. Structures can show the parent of a compound that is named as a salt.
Experiments:
Assay in all cases: cell viability relative to vehicle control; higher = less cytotoxic
Conditions in all cases: 10 µM
K562 = system: K562
In short: (§1)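 Mutant clones made by CRISPR editing and their isogenic wild-type counterparts, from four leukaemia lines, were exposed to a single 10 µM dose of each library compound for 48 h. The supernatant was then removed and CellTiter-Glo luminescence was read. Viability was reported as percent of the on-plate vehicle control.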

MARIMO = system: MARIMO
In short: as §1

MOLM14 = system: MOLM14
In short: as §1

OCI-AML2 = system: OCI-AML2
In short: as §1

| SMILES | cell viability (K562; SRSF2 genotype: SRSF2 P95H/wt) | cell viability (K562; SRSF2 genotype: SRSF2 wt/wt) | cell viability (MARIMO; SRSF2 genotype: SRSF2 P95H/wt) | cell viability (MARIMO; SRSF2 genotype: SRSF2 wt/wt) | cell viability (MOLM14; SRSF2 genotype: SRSF2 P95H/wt) | cell viability (MOLM14; SRSF2 genotype: SRSF2 wt/wt) | cell viability (OCI-AML2; SRSF2 genotype: P95H/wt) | cell viability (OCI-AML2; SRSF2 genotype: wt/wt) |
| --- | --- | --- | --- | --- | --- | --- | --- | --- |
| CCCCCCCCOc1ccccc1C(=O)Nc1ccc(C(=O)OCC[N+](C)(CC)CC)cc1 [Otilonium Bromide] | 78.5% and 92% | 92.3% | 84.9% | 84.5% | 76.7% | 89% | 34.4% | 70.2% |
| CC(C)=CCC[C@@H](C)CC=O [Citronellal] | 104% and 96.5% | 112% | 96.2% | 102% | 103% | 106% | 105% | 114% |
| CCCC[C@@H](C=O)NC(=O)[C@H](CC(C)C)NC(=O)OCc1ccccc1 [Calpeptin] | 91.3% and 95.4% | 98.5% | 90.9% | 95.2% | 83.2% | 98.9% | 96.6% | 101% |
| COc1cc2c3cc1Oc1c(OC)c(OC)cc4c1[C@@H](Cc1ccc(O)c(c1)Oc1ccc(cc1)C[C@@H]3N(C)CC2)N(C)CC4 [Berbamine (dihydrochloride)] | 72.6% and 53.2% | 66.9% | 70.8% | 72.8% | 68.2% | 78.2% | 57.1% | 60.4% |
| CCOC(=O)[C@H](CCc1ccccc1)N[C@H]1CS[C@H](c2cccs2)CN(CC(=O)O)C1=O [Temocapril HCl] | 102% and 101% | 98.8% | 101% | 113% | 99.7% | 102% | 102% | 111% |
| OC[C@H]1O[C@@H](OCCc2ccc(O)cc2)[C@H](O)[C@@H](O)[C@@H]1O [Salidroside (Rhodioloside)] | 101% and 105% | 102% | 106% | 104% | 105% | 109% | 101% | 94.6% |
| C[C@H]1CNC(=O)c2cnn3ccc(nc23)N[C@H](C)c2cc(F)ccc2O1 | 14.4% and 36.7% | 18% | 48.6% | 51.6% | 9.21% | 5.47% | 8.06% | 19.4% |
| O=C1C[C@@H](c2ccccc2)Oc2cc(O)cc(O)c21 [Pinocembrin] | 91.6% and 92.5% | 95.4% | 96.4% | 99.8% | 109% | 112% | 95.1% | 87.8% |
| CC1(C)[C@@H](O[C@H]2O[C@H](C(=O)O)[C@@H](O)[C@H](O)[C@H]2O[C@@H]2O[C@H](C(=O)O)[C@@H](O)[C@H](O)[C@H]2O)CC[C@]2(C)[C@H]3C(=O)C=C4[C@@H]5C[C@@](C)(C(=O)O)CC[C@]5(C)CC[C@@]4(C)[C@]3(C)CC[C@@H]12 [Ammonium Glycyrrhizinate (AMGZ)] | 101% and 111% | 107% | 107% | 102% | 104% | 106% | 112% | 95.4% |
| COc1ccc2cc3[n+](cc2c1OC)CCc1cc2c(cc1-3)OCO2 [Berberine chloride] | 66.5% and 69.6% | 65.3% | 67.2% | 66.7% | 70.4% | 81.3% | 48.9% | 53.8% |
| C[C@@H]1CC(=O)NN=C1c1ccc(NN=C(C#N)C#N)cc1 [Levosimendan] | 92.4% and 105% | 99.4% | 68.9% | 86% | 94.7% | 81.7% | 69.8% | 67.1% |
| CC1OC(OC2C(OC3CCC4(C)C(CCC5(C)C4CC=C4C6CC(C)(C)CCC6(C(=O)OC6OC(COC7OC(CO)C(O)C(O)C7O)C(O)C(O)C6O)CCC45C)C3(C)CO)OCC(O)C2O)C(O)C(OC2OC(CO)C(O)C(O)C2O)C1O (stereo not given) [Macranthoidin A] | 99.3% and 97.9% | 100% | 100% | 102% | 102% | 96.6% | 98% | 105% |
| OC[C@H]1O[C@@H](c2ccc(Cl)c(Cc3ccc(O[C@H]4CCOC4)cc3)c2)[C@H](O)[C@@H](O)[C@@H]1O | 89.6% and 87.1% | 94.4% | 89.4% | 102% | 94.3% | 93.8% | 93.1% | 105% |
| CN(C)Cc1ccc(-c2nc3cccc4c3n2CCNC4=O)cc1 | 108% and 106% | 110% | 76.7% | 78.9% | 65.5% | 34.3% | 55.2% | 67.9% |
| C[N+](C)(C)CC(O)CC(=O)[O-] (racemic) [DL-Carnitine hydrochloride] | 101% and 105% | 98.8% | 98.4% | 106% | 98.1% | 103% | 102% | 101% |
| CN1CCN(c2ccc3nc(-c4c(N)c5c(F)cccc5[nH]c4=O)[nH]c3c2)CC1 [Dovitinib Dilactic acid (TKI258 Dilactic aci] | 6.48% and 13.2% | 8.9% | 10.8% | 12.8% | 0.16% | 0.07% | 0.15% | 0.51% |
| C=C[C@@H]1C[C@]1(NC(=O)[C@@H]1C[C@@H](Oc2ncc(OC)c3ccc(Cl)cc23)CN1C(=O)[C@@H](NC(=O)OC(C)(C)C)C(C)(C)C)C(=O)NS(=O)(=O)C1CC1 [Asunaprevir] | 88.6% and 75.8% | 78.8% | 103% | 109% | 96.3% | 97.9% | 108% | 110% |
| CC1Cc2ccccc2N1NC(=O)c1ccc(Cl)c(S(N)(=O)=O)c1 (stereo not given) [Indapamide (Lozol)] | 108% and 105% | 103% | 106% | 105% | 106% | 106% | 114% | 104% |
| CN(C)CCC[C@@]1(c2ccc(F)cc2)OCc2cc(C#N)ccc21 [Escitalopram Oxalate] | 87.5% and 88.8% | 92.8% | 85.4% | 91.1% | 89.4% | 93.7% | 89.2% | 88.4% |
| C=C(C)C1CC=C(C=NO)CC1 (stereo not given) [Perillartine] | 100% | 98.3% | 104% | 105% | 93% | 99.8% | 100% | 112% |

| SMILES | cell viability (K562; SRSF2 genotype: SRSF2 P95H/wt) | cell viability (K562; SRSF2 genotype: SRSF2 wt/wt) | cell viability (MARIMO; SRSF2 genotype: SRSF2 P95H/wt) | cell viability (MARIMO; SRSF2 genotype: SRSF2 wt/wt) | cell viability (MOLM14; SRSF2 genotype: SRSF2 P95H/wt) | cell viability (MOLM14; SRSF2 genotype: SRSF2 wt/wt) | cell viability (OCI-AML2; SRSF2 genotype: P95H/wt) | cell viability (OCI-AML2; SRSF2 genotype: wt/wt) |
| --- | --- | --- | --- | --- | --- | --- | --- | --- |
| CC(C)CC(CC(=O)NO)C(=O)N[C@@H](Cc1ccc2ccccc2c1)C(=O)N[C@@H](C)C(=O)NCCN (stereo not given in full) | 105% | 110% | 112% | 109% | 99.1% | 104% | 110% | 106% |
| COc1c(N2C[C@@H]3CCCN[C@@H]3C2)c(F)cc2c(=O)c(C(=O)O)cn(C3CC3)c12 [Moxifloxacin] | 94.1% and 92.9% | 90.2% | 93.9% | 99.8% | 95.3% | 96.4% | 86.8% | 90.4% |
| CC(C)=CCC/C(C)=C/C=O [Citral] | 96% and 106% | 94.4% | 88.4% | 98.9% | 88.2% | 94.8% | 95.3% | 92% |
| O=C(Nc1ccc(O)cc1)c1ccccc1O [Osalmid] | 98.1% and 108% | 98.3% | 93% | 95.8% | 107% | 109% | 99% | 87.3% |
| CCC[C@@H]1C[C@@H](C(=O)N[C@@H]([C@H]2O[C@H](SC)[C@H](O)[C@@H](O)[C@H]2O)[C@@H](C)O)N(C)C1 [Lincomycin hydrochloride (Lincocin)] | 102% and 79.7% | 82.2% | 88.7% | 95.2% | 92.6% | 91.7% | 79.5% | 93.9% |
| O=C1CN2Cc3c(ccc(Cl)c3Cl)N=C2N1 [Anagrelide hydrochloride] | 94.6% and 89.8% | 108% | 84.1% | 96.4% | 83.4% | 93.4% | 101% | 110% |
| Cc1ccc([C@@H]2O[C@H](CO)[C@@H](O)[C@H](O)[C@H]2O)cc1Cc1ccc(-c2ccc(F)cc2)s1 [Canagliflozin] | 93.4% and 99.1% | 99.7% | 99% | 90.3% | 102% | 102% | 102% | 97.1% |
| Nc1nc(Cl)nc2c1ncn2[C@@H]1O[C@H](CO)[C@@H](O)[C@@H]1F [Clofarabine] | 96.7% and 113% | 105% | 11.5% | 8.77% | 2.95% | 0.83% | 5.47% | 4.64% |
| O=c1c(O)c(-c2ccc(O)cc2O)oc2cc(O)cc(O)c12 [Morin hydrate (Aurantica)] | 94.3% and 106% | 106% | 108% | 108% | 107% | 107% | 107% | 102% |
| CC(C)N(CCC(=O)c1ccc2ccccc2c1)Cc1ccccc1 | 12.2% and 12.8% | 13.9% | 0.57% | 0.67% | 0.58% | 0.45% | 0.38% | 0.4% |
| C/C=C1\[C@H]2C=C(C)C[C@]1(N)c1ccc(=O)[nH]c1C2 [(-)-Huperzine A (HupA)] | 105% and 103% | 108% | 103% | 103% | 115% | 110% | 109% | 103% |
| CC(C)CN(CC(=O)N1CCN(CC(OCc2ccc3ccccc3c2)c2ccc(Cl)cc2Cl)CC1)CC(C)C (stereo not given) | 73.4% and 83% | 79.2% | 54.3% | 43.2% | 56.2% | 71% | 36% | 41.8% |
| C[C@H](NCc1ccc(OCc2cccc(F)c2)cc1)C(N)=O | 102% | 99.9% | 105% | 102% | 98.2% | 98.2% | 115% | 106% |
| O=C(Cn1nnc(-c2ccncc2)c1-c1ccccc1)Nc1ccc(-c2ccccc2)cn1 | 58% and 48.3% | 57.6% | 51.6% | 53.3% | 54.6% | 51.1% | 35.9% | 40.8% |
| O=c1cc(-c2ccccc2)oc2cc(O)c(O)c(O)c12 [Baicalein] | 81.4% and 80% | 80.5% | 88.2% | 83.8% | 74.8% | 85.2% | 91.2% | 82.6% |
| CCCCCCC(O)C(=O)O (stereo not given) [2-Hydroxycaprylic acid] | 103% and 102% | 107% | 101% | 105% | 101% | 109% | 105% | 111% |
| CC[C@@H]1/C=C(\C)C[C@H](C)C[C@H](OC)[C@H]2O[C@@](O)(C(=O)C(=O)N3CCCC[C@H]3C(=O)O[C@H](/C(C)=C/[C@@H]3CC[C@@H](O)[C@H](OC)C3)[C@H](C)[C@@H](O)CC1=O)[C@H](C)C[C@@H]2OC [Ascomycin (FK520)] | 75.8% and 83% | 83.6% | 86.6% | 96.8% | 89.1% | 89.1% | 95.8% | 93.5% |
| C=CC(=O)Nc1cccc(Oc2nc(Nc3ccc(N4CCN(C)CC4)cc3OC)ncc2Cl)c1 | 102% and 107% | 103% | 85.8% | 98.7% | 57.6% | 84.8% | 92% | 83.9% |
| CN1C(C(=O)Nc2ccccn2)=C(O)c2sccc2S1(=O)=O [Tenoxicam(Mobiflex)] | 105% and 103% | 102% | 107% | 112% | 98.4% | 106% | 95.5% | 105% |
| Cc1cn([C@@H]2C[C@@H](O)[C@H](CO)O2)c(=O)[nH]c1=O [Telbivudine (Sebivo, Tyzeka)] | 96.7% and 104% | 101% | 105% | 102% | 99.2% | 108% | 113% | 102% |
